The values that follow come from the supplement of paper PMC12819154, “High-throughput peptide-centric local stability assay extends protein–ligand identification to membrane proteins, tissues and bacteria” (Nature Structural & Molecular Biology, 2025).

UniProt Q8TB40, sequence (Q8TB40 whole entry): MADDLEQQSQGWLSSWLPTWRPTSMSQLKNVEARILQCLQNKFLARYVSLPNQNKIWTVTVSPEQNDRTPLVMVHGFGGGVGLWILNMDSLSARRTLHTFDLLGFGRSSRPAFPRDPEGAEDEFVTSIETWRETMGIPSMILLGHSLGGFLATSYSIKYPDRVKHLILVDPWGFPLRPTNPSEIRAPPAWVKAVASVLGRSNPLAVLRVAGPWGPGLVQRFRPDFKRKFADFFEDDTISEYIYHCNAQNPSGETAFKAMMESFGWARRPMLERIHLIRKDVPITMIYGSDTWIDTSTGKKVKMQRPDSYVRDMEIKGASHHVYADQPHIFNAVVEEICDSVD
UniProt P42684, sequence (P42684 whole entry): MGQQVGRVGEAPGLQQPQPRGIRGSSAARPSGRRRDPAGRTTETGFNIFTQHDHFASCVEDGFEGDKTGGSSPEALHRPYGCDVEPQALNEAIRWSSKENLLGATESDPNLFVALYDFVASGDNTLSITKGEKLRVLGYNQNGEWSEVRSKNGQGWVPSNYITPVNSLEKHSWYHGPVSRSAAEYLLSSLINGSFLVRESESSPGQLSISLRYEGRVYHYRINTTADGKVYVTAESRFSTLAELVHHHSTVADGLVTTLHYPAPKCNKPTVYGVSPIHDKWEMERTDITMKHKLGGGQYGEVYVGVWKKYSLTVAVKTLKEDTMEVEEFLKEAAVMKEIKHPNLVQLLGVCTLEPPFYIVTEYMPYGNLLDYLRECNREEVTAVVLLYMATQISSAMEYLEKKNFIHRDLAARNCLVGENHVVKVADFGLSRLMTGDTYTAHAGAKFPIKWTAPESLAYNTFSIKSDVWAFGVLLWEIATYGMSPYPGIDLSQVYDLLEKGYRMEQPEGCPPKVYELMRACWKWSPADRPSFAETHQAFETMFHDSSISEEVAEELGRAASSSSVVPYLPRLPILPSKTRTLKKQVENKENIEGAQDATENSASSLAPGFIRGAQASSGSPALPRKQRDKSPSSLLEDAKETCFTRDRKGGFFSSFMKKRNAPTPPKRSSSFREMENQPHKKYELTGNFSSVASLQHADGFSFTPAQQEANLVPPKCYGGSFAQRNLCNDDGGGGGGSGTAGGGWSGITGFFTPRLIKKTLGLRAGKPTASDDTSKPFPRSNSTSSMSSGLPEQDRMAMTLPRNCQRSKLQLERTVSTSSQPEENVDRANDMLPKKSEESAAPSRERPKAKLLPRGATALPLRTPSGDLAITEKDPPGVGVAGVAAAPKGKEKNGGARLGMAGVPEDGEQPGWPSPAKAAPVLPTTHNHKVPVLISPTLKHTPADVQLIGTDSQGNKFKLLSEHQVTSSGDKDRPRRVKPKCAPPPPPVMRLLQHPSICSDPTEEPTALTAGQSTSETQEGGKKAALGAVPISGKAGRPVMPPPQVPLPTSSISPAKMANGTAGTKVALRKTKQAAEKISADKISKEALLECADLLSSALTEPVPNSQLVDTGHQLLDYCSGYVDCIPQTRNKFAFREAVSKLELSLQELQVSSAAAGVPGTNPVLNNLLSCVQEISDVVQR
UniProt Q9Y4K4, sequence (Q9Y4K4 whole entry, looked up): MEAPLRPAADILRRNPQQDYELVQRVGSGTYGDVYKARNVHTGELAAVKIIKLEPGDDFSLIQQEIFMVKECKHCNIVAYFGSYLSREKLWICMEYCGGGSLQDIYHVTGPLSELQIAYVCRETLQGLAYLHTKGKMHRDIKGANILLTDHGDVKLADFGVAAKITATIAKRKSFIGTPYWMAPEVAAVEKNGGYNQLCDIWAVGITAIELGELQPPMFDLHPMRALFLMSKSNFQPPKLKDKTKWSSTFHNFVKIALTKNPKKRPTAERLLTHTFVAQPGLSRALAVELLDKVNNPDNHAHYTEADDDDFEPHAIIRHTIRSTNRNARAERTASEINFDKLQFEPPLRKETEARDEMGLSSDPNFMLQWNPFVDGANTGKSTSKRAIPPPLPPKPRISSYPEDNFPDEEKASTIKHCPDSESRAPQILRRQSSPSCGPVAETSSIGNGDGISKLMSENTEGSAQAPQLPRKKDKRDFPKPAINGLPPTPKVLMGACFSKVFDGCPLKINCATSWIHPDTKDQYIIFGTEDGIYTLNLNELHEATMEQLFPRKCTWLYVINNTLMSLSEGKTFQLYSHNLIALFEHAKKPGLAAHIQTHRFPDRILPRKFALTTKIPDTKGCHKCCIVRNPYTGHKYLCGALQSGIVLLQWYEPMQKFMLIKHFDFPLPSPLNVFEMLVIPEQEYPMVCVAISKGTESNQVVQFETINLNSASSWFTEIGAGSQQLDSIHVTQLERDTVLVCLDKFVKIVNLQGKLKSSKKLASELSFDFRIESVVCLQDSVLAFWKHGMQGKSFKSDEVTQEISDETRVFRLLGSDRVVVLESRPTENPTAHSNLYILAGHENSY
UniProt O14976, sequence (O14976 whole entry): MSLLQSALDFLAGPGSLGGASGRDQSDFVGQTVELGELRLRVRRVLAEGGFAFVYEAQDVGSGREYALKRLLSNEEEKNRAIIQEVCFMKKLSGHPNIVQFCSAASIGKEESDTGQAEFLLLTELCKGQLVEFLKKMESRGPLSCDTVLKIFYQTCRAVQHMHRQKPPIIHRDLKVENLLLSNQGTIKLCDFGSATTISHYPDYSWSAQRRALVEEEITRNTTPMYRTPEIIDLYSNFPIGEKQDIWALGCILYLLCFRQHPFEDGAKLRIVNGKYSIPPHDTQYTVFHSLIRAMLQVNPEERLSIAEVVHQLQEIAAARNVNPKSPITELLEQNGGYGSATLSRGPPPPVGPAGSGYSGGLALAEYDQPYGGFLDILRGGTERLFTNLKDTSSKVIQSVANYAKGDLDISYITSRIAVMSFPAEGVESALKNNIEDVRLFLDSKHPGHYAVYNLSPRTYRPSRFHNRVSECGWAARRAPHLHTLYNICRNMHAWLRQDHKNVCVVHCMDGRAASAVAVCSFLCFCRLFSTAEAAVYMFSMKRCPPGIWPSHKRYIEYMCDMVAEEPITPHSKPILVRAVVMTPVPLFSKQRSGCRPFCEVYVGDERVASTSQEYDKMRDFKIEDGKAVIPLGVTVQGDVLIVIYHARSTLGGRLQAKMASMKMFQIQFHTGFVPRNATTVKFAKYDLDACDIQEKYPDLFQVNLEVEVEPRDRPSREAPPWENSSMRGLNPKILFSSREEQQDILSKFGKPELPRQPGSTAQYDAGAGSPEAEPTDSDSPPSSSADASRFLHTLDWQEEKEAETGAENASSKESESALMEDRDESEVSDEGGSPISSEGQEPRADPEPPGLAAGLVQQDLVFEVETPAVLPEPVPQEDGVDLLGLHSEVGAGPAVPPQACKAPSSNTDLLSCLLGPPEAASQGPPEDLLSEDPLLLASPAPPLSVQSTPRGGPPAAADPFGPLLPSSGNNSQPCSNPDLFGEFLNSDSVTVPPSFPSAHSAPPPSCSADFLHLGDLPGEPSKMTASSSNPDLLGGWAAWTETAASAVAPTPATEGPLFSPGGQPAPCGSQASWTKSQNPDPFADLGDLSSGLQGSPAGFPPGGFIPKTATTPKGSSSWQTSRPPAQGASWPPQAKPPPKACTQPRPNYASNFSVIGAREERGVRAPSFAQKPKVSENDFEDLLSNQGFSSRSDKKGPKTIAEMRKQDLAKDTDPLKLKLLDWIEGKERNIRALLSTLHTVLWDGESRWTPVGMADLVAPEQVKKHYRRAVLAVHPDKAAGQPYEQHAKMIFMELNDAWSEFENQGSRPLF
UniProt P23458, sequence (P23458 whole entry): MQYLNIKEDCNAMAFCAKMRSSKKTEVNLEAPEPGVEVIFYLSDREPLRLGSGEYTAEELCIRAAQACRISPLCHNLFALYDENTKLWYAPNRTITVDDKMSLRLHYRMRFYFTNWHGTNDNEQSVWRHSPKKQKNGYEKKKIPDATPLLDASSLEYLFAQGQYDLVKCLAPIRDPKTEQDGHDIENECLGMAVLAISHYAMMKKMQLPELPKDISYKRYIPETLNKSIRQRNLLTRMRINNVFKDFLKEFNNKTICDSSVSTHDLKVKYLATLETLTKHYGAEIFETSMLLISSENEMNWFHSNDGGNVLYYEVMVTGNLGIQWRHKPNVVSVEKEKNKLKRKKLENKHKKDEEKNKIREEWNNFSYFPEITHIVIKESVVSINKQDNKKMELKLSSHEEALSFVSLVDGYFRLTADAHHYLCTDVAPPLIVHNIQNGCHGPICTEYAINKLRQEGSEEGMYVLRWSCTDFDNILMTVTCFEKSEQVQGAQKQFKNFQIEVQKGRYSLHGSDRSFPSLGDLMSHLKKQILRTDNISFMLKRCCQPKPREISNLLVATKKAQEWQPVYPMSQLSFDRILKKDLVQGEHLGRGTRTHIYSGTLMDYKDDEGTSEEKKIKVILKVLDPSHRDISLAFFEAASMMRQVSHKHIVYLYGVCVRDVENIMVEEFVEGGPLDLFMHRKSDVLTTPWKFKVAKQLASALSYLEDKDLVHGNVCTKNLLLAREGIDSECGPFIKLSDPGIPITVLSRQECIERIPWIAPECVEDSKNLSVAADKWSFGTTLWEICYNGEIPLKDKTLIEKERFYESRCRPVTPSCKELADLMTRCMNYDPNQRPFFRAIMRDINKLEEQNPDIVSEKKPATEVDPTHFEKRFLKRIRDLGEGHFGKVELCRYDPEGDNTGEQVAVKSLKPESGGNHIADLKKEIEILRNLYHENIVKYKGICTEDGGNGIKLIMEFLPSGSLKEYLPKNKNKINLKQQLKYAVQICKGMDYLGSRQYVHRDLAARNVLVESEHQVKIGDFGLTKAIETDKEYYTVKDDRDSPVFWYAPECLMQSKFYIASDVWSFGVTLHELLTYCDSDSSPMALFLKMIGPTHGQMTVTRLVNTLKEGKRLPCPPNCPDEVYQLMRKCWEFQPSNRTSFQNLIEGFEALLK

Compound in this experiment: Cc1nc(Nc2ncc(C(=O)Nc3c(C)cccc3Cl)s2)cc(N2CCN(CCO)CC2)n1 [dasatinib]
Briefly: log2 fold change of tryptic peptide abundance, ligand vs vehicle (limited proteolysis) (log2 ratio); higher = more trypsin-susceptible (destabilized). The conditions noted are these: ligand concentration: 5 uM; sample: K562 cleared lysate.
Regarding “GAK (peptide sequence: AIIQEVCFMK, peptide start residue: 81) (UniProt O14976)”, the log2 fold change is -2.44.

For “UniProt Q8N4C8 (peptide sequence: NIATYYGAFIK, peptide start residue: 81)”, the log2 fold change was -0.397.

On to “UniProt Q8NI60 (peptide sequence: VALLDFGATR, peptide start residue: 503)”, for which the log2 fold change is -0.968.

Regarding “ILK (peptide sequence: DFNEECPR, peptide start residue: 234) (UniProt Q13418)”, the log2 fold change is 0.893.

With “TEC (peptide sequence: GCLLNFLR, peptide start residue: 448) (UniProt P42680)”, the log2 fold change is -2.98.

As to “MAP4K5 (peptide sequence: LLTHTFVAQPGLSR, peptide start residue: 271) (UniProt Q9Y4K4)”, the log2 fold change was -0.838.

For the target “MAP4K3 (peptide sequence: RNPQEDFELIQR, peptide start residue: 10) (UniProt Q8IVH8)”, the log2 fold change was -1.06.

For the target “PYGL (peptide sequence: NLAENISR, peptide start residue: 271) (UniProt P06737)”, the log2 fold change is -0.422.

As to “CSK (peptide sequence: SGWALNMK, peptide start residue: 186) (UniProt P41240)”, the log2 fold change is -0.697.

Take “UniProt Q16513 (peptide sequence: IFETVNSVR, peptide start residue: 708)”: the log2 fold change came out at 0.751.

Consider “PAK2 (peptide sequence: LLQTSNITK, peptide start residue: 105) (UniProt Q13177)”, for which the log2 fold change turned out to be 0.206.

“UniProt Q16512 (peptide sequence: VLLSEFRPSGELFAIK, peptide start residue: 629)”: the log2 fold change was 1.18.

As for “UniProt P46781 (peptide sequence: ELLTLDEKDPRR, peptide start residue: 59)”, the log2 fold change is -0.304.

Turning to “ABHD4 (peptide sequence: VAGPWGPGLVQR, peptide start residue: 209) (UniProt Q8TB40)”, the log2 fold change amounted to 0.933.

Take “TNK1 (peptide sequence: VADFGLVRPLGGAR, peptide start residue: 261) (UniProt Q13470)”: the log2 fold change was -0.538.

On to “AASDHPPT (peptide sequence: IGQFVFAR, peptide start residue: 48) (UniProt Q9NRN7)”, for which the log2 fold change is -0.547.

For “UniProt Q13043 (peptide sequence: ATATQLLQHPFVR, peptide start residue: 270)”, the log2 fold change is -0.627.

Regarding “UniProt Q9P289 (peptide sequence: GSFGEVFK, peptide start residue: 33)”, the log2 fold change is -0.606.

As for “ABL2 (peptide sequence: NCLVGENHVVK, peptide start residue: 414) (UniProt P42684)”, the log2 fold change was -2.95.

In the case of “ARAF (peptide sequence: RLLSDCLK, peptide start residue: 544) (UniProt P10398)”, the log2 fold change amounted to 0.619.

Take “UniProt P07947 (peptide sequence: LTTVCPTVKPQTQGLAK, peptide start residue: 251)”: the log2 fold change was found to be 2.59.

On to “MAPK11 (peptide sequence: ILDFGLAR, peptide start residue: 167) (UniProt Q15759)”, for which the log2 fold change was -0.259.

On to “UniProt P36507 (peptide sequence: KLEELELDEQQKK, peptide start residue: 40)”, for which the log2 fold change was found to be 0.445.

“PPAT (peptide sequence: TFIQPNMR, peptide start residue: 356) (UniProt Q06203)”: the log2 fold change was -0.503.

Regarding “UniProt Q02750 (peptide sequence: SYMSPER, peptide start residue: 228)”, the log2 fold change was determined as 1.37.

For the target “JAK1 (peptide sequence: NVLVESEHQVK, peptide start residue: 1008) (UniProt P23458)”, the log2 fold change is -1.51.

With “MAPK14 (peptide sequence: DLLIDEWK, peptide start residue: 331) (UniProt Q16539)”, the log2 fold change is -1.32.

As to “SYK (peptide sequence: GSEVTAMLEKGER, peptide start residue: 578) (UniProt P43405)”, the log2 fold change was -0.709.

“ULK3 (peptide sequence: VIELPLRPLLSR, peptide start residue: 230) (UniProt Q6PHR2)”: the log2 fold change is -0.336.
